This is an account of results in PubChem BioAssay (NCATS).

Each structure is given as a SMILES string. Where “and” joins values, the source holds several entries; their conditions need not be identical. Equal entries are not always repeated. Values without a mark were called inactive. Records with an inconclusive call do not appear. Calls of active or inactive are those of the source. Unless noted, calls follow the shape of the dose curve; as a rule, active = well fitted curve in the direction sought with a large enough effect; inconclusive = small, poorly fitted or top-dose-only effect, or another doubt; inactive = no such curve, though single readings can be large; an effect the other way counts as inactive or inconclusive. Peptide text beside a SMILES is read from it.

Experiment [1] has as its target Mitogen-activated protein kinase 10 (Mus musculus) (UniProt Q61831). In words: JNK3 AlphaScreen Assay (AID 530; active = well fitted curve in either direction with a large enough effect, not every such curve was filed as active;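 also: kinase came from lysate of stimulated human HepG2 cells; signal reports phosphorylation of biotinylated GST-cJun 1-79 at Ser73 with 10 µM ATP; % is scaled to controls: 0 for no effect and ±100 for the full control effect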). In short, it runs like this: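 Inhibitors reduce antibody binding to phosphorylated biotin-cJun, lowering AlphaScreen luminescence. Lysates from HepG2 cells pre-activated by IL-1beta plus TNF-alpha supplied JNK3; compounds were titrated.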
In experiment [2] the target is 3',5'-cyclic-AMP phosphodiesterase 4B (Homo sapiens) (UniProt Q07343). In words: qHTS Assay for Inhibitors of PDE-IV (AID 607; active = well fitted activation curve with a large enough effect in the main read-out, with a control signal flat, not every such curve was filed as active; also: % of control where 0% means no effect). In short, it runs like this:
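Live HEK293 cells with a modified cyclic nucleotide-gated (CNG) channel report intracellular cAMP via membrane-potential dye fluorescence (ex 535/em 590 nm). Endogenous PDE-IV was targeted. Compounds were tested at up to 22.9 uM final; RO 20-1724 100 uM served as control.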

A short description of experiment [3]: Cell Viability - NIH 3T3 (AID 541).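 Also: plate controls were DMSO alone for no effect and tamoxifen positive control for full effect; nearly all actives have a fitted effect of over 25% in size.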 In outline: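 Mouse NIH 3T3 fibroblasts, 1000 cells/well, rested 5 hr at 37 °C, then exposed to compound for 40 hr at 37 °C in complete medium. Viability read as intracellular ATP by CellTiter-Glo luminescence; AC50 from Hill-equation fits of concentration-response data.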
The nature of experiment [4]: Cell Viability - HUV-EC-C (AID 542). Also: % is scaled to controls: 0 for no effect and ±100 for the full control effect; nearly all actives have a fitted effect of over 35% in size. In short, it runs like this:
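HUV-EC-C human vascular endothelial cells, 1000/well, exposed to compound for 40 hr at 37 °C in complete medium. Intracellular ATP was read by CellTiter-Glo luminescence. AC50 came from Hill-equation fits of concentration-response data.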

Experiment [5] in a line: Cell Viability - H-4-II-E (AID 543). Also: % is scaled to controls: 0 for no effect and ±100 for the full control effect; nearly all actives have a fitted effect of over 35% in size. In short, it runs like this:
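Rat hepatoma H-4-II-E cells, 1500 per well, treated 40 h at 37 °C in complete medium. Cellular ATP read by CellTiter-Glo luminescence; AC50 from Hill fits of concentration-response.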

Experiment [6] in a line: Cell Viability - SH-SY5Y (AID 544). Also: nearly all actives have a fitted effect of over 55% in size. As to conditions: SH-SY5Y neuroblastoma cell viability; at 92.2 µM (top of the series). In outline: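 SH-SY5Y human neuroblastoma cells (1500/well) incubated 5 h, then compound-treated 40 h at 37 °C in complete medium. Viability read as intracellular ATP by CellTiter-Glo luminescence after 20 min; AC50 from Hill-equation fits of qHTS concentration-response.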

Experiment [7] in a line: Cell Viability - Renal Proximal Tubule (AID 545). Also: nearly all actives have a fitted effect of over 40% in size. In short, it runs like this:
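Rat kidney proximal tubule cells, freshly isolated; 1000 cells/well, 5 hr settle, compound 40 hr 37 °C. CellTiter-Glo 20 min RT, luminescence read. AC50 by standard Hill fit.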

Experiment [8] in a line: Cell Viability - Mesenchymal (AID 546).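 Also: cells exposed to compound for 40 hours before reading.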 As to conditions: mesenchymal cells viability, qHTS; at 91.7 µM (top of the series). In short, it runs like this:
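Normal human renal glomerulus-derived kidney mesenchymal cells, 1000 per well in complete medium, were treated with compounds for 40 hr at 37 °C. Viability was read as intracellular ATP by CellTiter-Glo luminescence; AC50 values came from Hill-equation fits of qHTS concentration-response data.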
For orientation: qHTS replaces the single test concentration by a dilution series.

A short description of experiment [9]: Cellular Toxicity (caspase-3) HepG2 (AID 654).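 Also: cells exposed to compound for 16 hours before reading; 0% = DMSO alone and 100% = caspase signal from 100 µM tamoxifen.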 In outline: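 HepG2 cells (1500/well) were treated 16 h at 37 °C in complete medium, then caspase 3/7 activity was read by Caspase-Glo luminescence. Data were normalized to DMSO and 100 uM tamoxifen; AC50 came from Hill-equation fits of qHTS concentration-response.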
Experiment [10] can be described thus: Cellular Toxicity (caspase-3) Jurkat (AID 655).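 Also: cells exposed to compound for 16 h at 37 °C before reading.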 Also: potency is read from the fitted curve at half-maximal effect. As to conditions: Jurkat caspase-3 activation, luminescence; caspase-3 activation: at 92.2 µM (top of the series), DMSO = 0%, tamoxifen = 100%. In short, it runs like this:
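Luminescent caspase-3/7 readout (aminoluciferin substrate cleavage) in human T-cell leukemia Jurkat cells after 16 hr compound exposure. Concentration-response normalized to DMSO and 100 uM tamoxifen; AC50 by standard Hill equation.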

The nature of experiment [11]: Cellular Toxicity (caspase-3) HUV-EC-C (AID 656). In short, it runs like this: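 Luminescent caspase-3/7 activation (aminoluciferin substrate cleavage) in HUV-EC-C cells after 16 hr compound exposure, 37°C. Signal normalized to DMSO basal and 100 uM tamoxifen as 100%; AC50 from concentration-response fitted with the Hill equation.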
Experiment [12] can be described thus: Cellular Toxicity (caspase-3) SHSY5Y (AID 657). In outline: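 Luminescent caspase-3/7 readout (aminoluciferin release) in SH-SY5Y cells after 16 h compound exposure in complete medium. Activity scaled between DMSO basal and 10 uM staurosporine as 100%; concentration-response fitted to Hill equation for AC50.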
The nature of experiment [13]: Cellular Toxicity (caspase-3) BJ (AID 658).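 Also: 0% = DMSO basal and 100% = 10 µM staurosporine.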 In outline: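 Luminescent aminoluciferin-substrate cleavage reports caspase 3/7 activity in normal human BJ fibroblasts after 16 hr compound exposure at 37 °C. Normalized to DMSO (basal) and 10 uM staurosporine (100%); AC50 from Hill fit of concentration-response.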
Experiment [14] is described as follows: Cellular Toxicity (caspase-3) MRC-5 (AID 659).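 Also: 0% = DMSO basal and 100% = 10 µM staurosporine.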 In outline: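 Luminescence from caspase-cleaved aminoluciferin substrate (Caspase-Glo 3/7, 1 hr RT) reports caspase 3/7 activity in MRC-5 lung fibroblasts after 16 hr compound exposure. Normalized to DMSO basal and 10 uM staurosporine as 100%; AC50 from Hill fits.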
Experiment [15] can be described thus: Cellular Toxicity (caspase-3) Mesangial (AID 660).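 Also: cells exposed to compound for 16 h before the caspase read.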 In short, it runs like this: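 Human renal glomerular mesangial cells, 1000/well, 5 h at 37 C before 16 h compound treatment. Caspase-Glo 3/7 luminescence after 20 min; normalized to DMSO and 100 uM tamoxifen, AC50 from Hill fit.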
The nature of experiment [16]: Cellular Toxicity (caspase-3) SK-N-SH (AID 661).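 Also: 0% = DMSO basal and 100% = 10 µM staurosporine.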 In outline: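 Human SK-N-SH neuroblastoma cells, 1500/well, were exposed to compounds for 16 hours at 37 °C. Caspase-Glo 3/7 luminescence was normalized to DMSO (basal) and 10 uM staurosporine (100%), and AC50 came from a Hill fit.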
Experiment [17] is described as follows: Cellular Toxicity (caspase-3) H-4-II-E (AID 663).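 Also: cells exposed to compound for 16 hr before readout.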 In outline: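 Luminescence from caspase-cleaved aminoluciferin substrate, read 20 min after reagent addition, reports caspase 3/7 activation in rat H-4-II-E cells after 16 hr compound exposure. Normalized to DMSO (basal) and 100 uM tamoxifen (100%); AC50 from Hill fits.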
Experiment [18] can be described thus: Cellular Toxicity (caspase-3) Hek293 (AID 664).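 Also: cells exposed to compound for 16 h at 37 °C before readout.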 In outline: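 HEK293 cells in complete medium treated 16 h at 37 °C, then Caspase-Glo 3/7 luminescence read after 20 min at room temperature. Normalized to DMSO and 100 uM tamoxifen; AC50 from Hill fit of concentration-response.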
Experiment [19] addresses Glucocorticoid receptor (Homo sapiens) (UniProt P04150). In words: GR-GFP Redistribution (AID 450;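 active = compounds whose dose series gives a full or clear partial fitted curve of increased nuclear translocation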; also: potency is read from the fitted curve at half-maximal effect). As to conditions: U2OS GR-GFP nuclear translocation, laser cytometry, 2 h.
Experiment [20] has the same target. In words: GR-EFC Redistribution (AID 451; calls by dose curve; also: potency is read from the fitted curve at half-maximal effect). As to conditions: CHO-K1 GR-EFC translocation, beta-gal luminescence, 2 h. In short, it runs like this:
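CHO-K1 cells stably expressing nuclear-localized β-gal enzyme acceptor and GR fused C-terminally to the enzyme donor fragment; ligand-driven nuclear translocation restores β-gal by complementation. Compounds titrated up to 46 uM final, 2 h at 37 °C; luminescence read.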

Sequence of Glucocorticoid receptor (Homo sapiens) (P04150 whole entry, looked up): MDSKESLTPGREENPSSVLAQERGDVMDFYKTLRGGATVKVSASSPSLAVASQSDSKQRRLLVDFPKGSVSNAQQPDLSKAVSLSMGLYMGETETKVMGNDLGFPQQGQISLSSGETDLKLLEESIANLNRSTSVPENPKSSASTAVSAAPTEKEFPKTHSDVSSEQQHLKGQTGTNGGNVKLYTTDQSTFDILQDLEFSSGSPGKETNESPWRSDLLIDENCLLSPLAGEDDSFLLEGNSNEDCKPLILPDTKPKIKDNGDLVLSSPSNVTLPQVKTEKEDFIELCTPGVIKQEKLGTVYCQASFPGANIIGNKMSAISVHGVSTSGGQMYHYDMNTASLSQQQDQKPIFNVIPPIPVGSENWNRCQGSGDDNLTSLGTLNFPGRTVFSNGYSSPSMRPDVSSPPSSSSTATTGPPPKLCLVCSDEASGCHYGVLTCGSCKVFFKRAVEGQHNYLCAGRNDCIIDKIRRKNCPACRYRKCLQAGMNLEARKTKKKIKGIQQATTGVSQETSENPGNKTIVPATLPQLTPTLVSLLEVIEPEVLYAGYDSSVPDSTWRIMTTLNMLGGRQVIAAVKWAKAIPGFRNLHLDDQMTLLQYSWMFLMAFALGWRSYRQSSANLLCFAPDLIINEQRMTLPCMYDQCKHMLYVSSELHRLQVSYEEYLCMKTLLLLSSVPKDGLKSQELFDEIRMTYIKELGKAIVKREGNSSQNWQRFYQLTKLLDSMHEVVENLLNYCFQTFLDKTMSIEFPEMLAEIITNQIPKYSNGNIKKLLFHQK
Sequence of 3',5'-cyclic-AMP phosphodiesterase 4B (Homo sapiens) (Q07343 whole entry, looked up): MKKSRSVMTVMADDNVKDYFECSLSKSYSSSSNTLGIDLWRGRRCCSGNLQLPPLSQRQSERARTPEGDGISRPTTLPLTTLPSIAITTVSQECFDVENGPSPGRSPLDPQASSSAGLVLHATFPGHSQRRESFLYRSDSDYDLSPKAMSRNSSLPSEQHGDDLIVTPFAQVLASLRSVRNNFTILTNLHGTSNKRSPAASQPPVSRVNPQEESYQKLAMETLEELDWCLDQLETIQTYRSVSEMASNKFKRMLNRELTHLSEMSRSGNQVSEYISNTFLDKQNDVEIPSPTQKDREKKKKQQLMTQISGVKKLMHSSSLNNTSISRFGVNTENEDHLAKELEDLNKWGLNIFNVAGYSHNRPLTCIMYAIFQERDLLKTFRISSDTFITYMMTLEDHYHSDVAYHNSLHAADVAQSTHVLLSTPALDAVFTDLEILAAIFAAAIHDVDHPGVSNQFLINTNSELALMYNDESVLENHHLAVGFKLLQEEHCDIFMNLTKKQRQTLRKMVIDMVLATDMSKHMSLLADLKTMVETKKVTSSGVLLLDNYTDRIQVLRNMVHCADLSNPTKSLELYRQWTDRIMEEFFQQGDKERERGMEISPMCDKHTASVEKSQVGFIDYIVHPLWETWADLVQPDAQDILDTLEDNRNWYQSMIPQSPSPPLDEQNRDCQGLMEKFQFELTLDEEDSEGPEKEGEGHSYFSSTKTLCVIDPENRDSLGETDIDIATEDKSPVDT

Regarding `CC(C)(C)C(=O)OCOC(=O)[C@@H]1N2C(=O)[C@@H](N=CN3CCCCCC3)[C@H]2SC1(C)C`, the call in experiment [1] and in [2] was inactive.

Take `O=S(=O)(O)O`: the molecule was called inactive in experiment [1], in [3], in experiment [7], in [9], in experiment [11] and in experiment [12]. Besides, the outcome in experiment [13], in [14], in experiment [15], in experiment [16], in experiment [17] and in [18] was inactive. The Potency result in experiment [4] and in experiment [5] was “inactive” throughout. Also, the viability change, negative = cytotoxic in experiment [6] was 2.52% and 9.94%. In addition, the activity change, negative = cytotoxicity in [8] was -5.83% and 4.47%. Besides, in experiment [10], the caspase-3 activation is 4.57% and 0.977%.

Consider `O=CCCCC=O`, for which the outcome in experiment [1], in [7], in experiment [11], in [12], in experiment [15] and in experiment [18] was inactive. In addition, in experiment [4], the Potency entry is “inactive”. Moreover, the activity change, negative = cytotoxicity in experiment [8] is -29.7%. Besides, the Potency in experiment [10] was 6.31 µM (active).

Consider `O=C(O)CC/C=C\CC[C@H]1[C@@H](N2CCCCC2)[C@@H](O)C[C@@H]1OCc1ccc(-c2ccccc2)cc1`, for which the Potency in experiment [19] and in [20] was above 46 µM throughout. For the same molecule, the molecule was called inactive in [1] and in experiment [2].

Take `IC(I)I`: the molecule was called inactive in experiment [1], in [3], in experiment [7], in [9], in experiment [11] and in experiment [12]. Besides, the call in experiment [13], in [14], in experiment [15], in experiment [16], in [17] and in experiment [18] was inactive. In addition, the Potency entry in experiment [4] and in experiment [5] was “inactive” each time. Besides, in experiment [6], the viability change, negative = cytotoxic is -2.58%. In addition, in experiment [8], the activity change, negative = cytotoxicity is 5.44%. In addition, the caspase-3 activation in [10] was -0.0373%.

As to `Nc1c(Br)cc(Br)cc1CNC1CCC(O)CC1` (stereo not drawn), the Potency in [19] and in experiment [20] was above 20.6 µM throughout. In addition, the call in [1] and in experiment [2] was inactive.

`CC(=O)N[C@@H](CC(=O)O)C(=O)N[C@@H](CCC(=O)O)C(=O)O` (Ac-Asp-Glu-OH): the Potency in experiment [19] was > 20.6 µM and > 46 µM; in experiment [20], > 20.6 µM and > 46 µM. Further, the outcome in [1] and in experiment [2] was inactive.

As to `CCCCCCCC/C=C\CCCCCCCC(=O)O`, the call in experiment [1], in experiment [3], in experiment [7], in experiment [9], in experiment [11] and in [12] was inactive. Further, the outcome in experiment [13], in experiment [14], in experiment [15], in experiment [16], in experiment [17] and in experiment [18] was inactive. In addition, the Potency entry in [4] and in experiment [5] was “inactive” throughout. In addition, the viability change, negative = cytotoxic in experiment [6] is 3.98%. Further, the activity change, negative = cytotoxicity in [8] was 16.2%. In addition, the caspase-3 activation in [10] was 1.62%.

As for `CC1(C)S[C@@H]2[C@H](NC(=O)[C@@H](NC(=O)N3CCNC3=O)c3ccccc3)C(=O)N2[C@H]1C(=O)O`, the Potency in [19] and in [20] was above 20.6 µM in each case. The molecule was called inactive in experiment [1] and in [2].
